Compound activity: PubChem, National Center for Advancing Translational Sciences (NCATS)
Only some compounds are listed: those with a hit (about 7.9% of all), similar ones and a draw of the others.
HCV inhibitor: HCV inhibition. Huh7.5.1 HCVcc-Cre infection, luciferase reporter, 44 h. Potency, µM (doses to about 41.8 µM), without a hit: at the highest dose activity change, negative = inhibition, hits mostly inhibitors. actives 3.4% (n = 340,000). AID 651820; active = well fitted inhibition curve with a large enough effect; inconclusive = small, poorly fitted or top-dose-only effect, or another doubt; inactive = no such curve, though single readings can be large or run the other way; also: potency is read from the fitted curve at half-maximal effect
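Compounds are dispensed onto cells plated 4 h earlier at 1,000 per well, with HCVcc-Cre virus (about 0.5 moi) added next. Following 44 h of culture, luminescent signal is measured for 15 sec after 15 min with substrate at room temperature.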
Lassa entry inh: blocks Lassa virus binding to or entry into cells | Lassa virus pseudotype entry inhibition, cell reporter | Potency, µM (top dose mostly 37.9 µM), for inactives: at the highest dose activity change, negative = inhibition, actives largely listed as inhibitors | actives 1.2% (n = 300,000); calls by dose curve; tested in HEK293 cells; also: potency is read from the fitted curve at half-maximal effect; nearly all actives have a fitted effect of over 50% in size
HCMV inh: human cytomegalovirus inhibition; HFF cells, HCMV-luciferase reporter, 72 h; active compounds read low; activity change, negative = inhibition, % at 57.5 µM; actives 4.5% (n = 410,000); AID 1259415; in the data active = activity change below about -60%; inconclusive = no clear call, values can overlap the other calls; inactive = above about -39%
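Inhibition of viral replication was scored as loss of reporter luminescence in HFFs infected with HCMV-luciferase (MOI 1 PFU/cell) for 72 h; compounds tested at 2 doses, normalized to buffer and Salinomycin controls.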
FMDV inh: blocks foot and mouth disease virus | Potency, µM (doses to about 57.9 µM), for the others: at the highest dose activity change, negative = inhibition, actives largely listed as inhibitors | AID 1159524 | FMDV antiviral cell-based qHTS | actives 1.2% (n = 410,000); calls by dose curve; tested in HEK293T cells; also: read-out not given here; potency is read from the fitted curve at half-maximal effect; nearly all actives have a fitted effect of over 45% in size
Marburg entry inh: inhibitors of Marburg virus binding or cell entry. Marburg virus pseudotyped entry inhibition, cell reporter. Potency, µM (series often up to 37.8 µM), for the others: at the highest dose activity change, negative = inhibition, actives largely listed as inhibitors. actives 1.8% (n = 300,000); calls by dose curve; tested in HEK293 cells; also: potency is read from the fitted curve at half-maximal effect
Starred values were filed as active, the others as inactive; ! = not confirmed by another sample; [ ] = another dose, or the depositor's remark. % is scaled to controls: 0 for no effect and ±100 for the full control effect.

For O=C(c1cccc(S(=O)(=O)N2CCc3ccccc32)c1)N1CCN(c2ccccn2)CC1 the results were HCV inhibitor inconclusive, Lassa entry inh inconclusive, HCMV inh -78.0*, FMDV inh inconclusive and Marburg entry inh inconclusive.
Cc1ccc2[nH]c3c(c2c1)CCCC3NCCO (stereo unspecified) was read as HCV inhibitor inconclusive, Lassa entry inh inconclusive, HCMV inh 0.0, FMDV inh -22.4% and Marburg entry inh -28.9%.
Screening CCOC(=O)c1cc([N+](=O)[O-])c([N+](=O)[O-])cc1NC(C)=O returned HCV inhibitor inconclusive, Lassa entry inh -12.9%, HCMV inh -100.2*, FMDV inh inconclusive and Marburg entry inh inconclusive.
Screening Cc1nc2c(C(=O)NCc3ccc4c(c3)OCO4)cnn2c(C)c1Cc1ccc(F)cc1Cl returned HCV inhibitor -8.7%, Lassa entry inh -11.2%, HCMV inh -3.2, FMDV inh -7.6% and Marburg entry inh -21.4%.
`Clc1ccc(OCc2nc3ccccc3[nH]2)cc1` gave HCV inhibitor 11.2µM*, Lassa entry inh inconclusive, HCMV inh 36.8, FMDV inh 6.4% and Marburg entry inh inconclusive.
COCCNc1nc(NCC2CCCCC2)c2sc(-c3ccccc3)cc2n1 was read as HCMV inh inconclusive and FMDV inh -19.7%.
`Clc1nc(-c2ccccc2)c2ccccc2n1` gave HCV inhibitor 5.3%, Lassa entry inh 1.7%[46.1 µM], HCMV inh 39.5, FMDV inh -12.6% and Marburg entry inh -3.4%[46.1 µM].
Screening O=C(CNC(=O)c1cccc(S(=O)(=O)N2CCc3ccccc32)c1)Nc1ccccc1Br returned HCV inhibitor inconclusive, Lassa entry inh inconclusive, HCMV inh -82.6*, FMDV inh 51.6% and Marburg entry inh inconclusive.
COc1ccc(NC(=O)CN(C)C(=O)C2CC(=O)N(Cc3ccc(C)cc3)C2)cc1 (stereo unspecified) was read as HCV inhibitor -11.1%, Lassa entry inh 2.2%, HCMV inh 7.2, FMDV inh -10.6% and Marburg entry inh -2.6%.
For CCCS(=O)(=O)NC(=O)C1(C)CCCN(C(=O)c2ccccc2C(F)(F)F)C1 (stereo unspecified) the results were HCMV inh 5.4 and FMDV inh -12.8%.
O=C(CN1C(=O)c2cccc3cccc1c23)Nc1ccccc1C(=O)NCc1ccco1 was read as HCV inhibitor -25.5%, Lassa entry inh inconclusive, HCMV inh -61.1*, FMDV inh -23.9% and Marburg entry inh inconclusive.
`Cc1cc(CN2CCC(n3nccc3NC(=O)c3ccccc3C)CC2)n[nH]1` gave HCV inhibitor 3.6%, Lassa entry inh 14.5%[46.1 µM], HCMV inh -2.6, FMDV inh -6.2% and Marburg entry inh -3.5%[46.1 µM].
For Cc1ccc(CCNc2ncnc(Cl)c2N)cc1 the results were HCV inhibitor 1µM*, Lassa entry inh -21.1%[46.1 µM], HCMV inh -83.9*, FMDV inh -0.4% and Marburg entry inh inconclusive.
For O=C(CSc1nncc2ccccc12)N1CCCCC1 the results were HCV inhibitor -6.3%, Lassa entry inh 16.4%[46.1 µM], HCMV inh -64.0*, FMDV inh -5.6% and Marburg entry inh 0.9%[46.1 µM].
`COc1ccc(CCNc2ccc(S(=O)(=O)N3CCCC3)cc2[N+](=O)[O-])cc1` gave HCV inhibitor inconclusive, Lassa entry inh inconclusive, HCMV inh -62.3*, FMDV inh inconclusive and Marburg entry inh -5.5%.
Cc1ccsc1C(=O)OCC(=O)NC1CCCCC1C (stereo unspecified) was read as HCV inhibitor 5.2%, HCMV inh -12.0 and FMDV inh 18.6%.
`CN(CC(=O)Nc1cccc(F)c1)CC(=O)Nc1ccccc1[N+](=O)[O-]` gave HCV inhibitor inconclusive, Lassa entry inh -12.4%, HCMV inh -87.3*, FMDV inh inconclusive and Marburg entry inh -8.5%.
`Cc1[nH]c2ccccc2c1/C=N/Nc1ccc([N+](=O)[O-])cc1` gave HCV inhibitor 2µM*, Lassa entry inh 20.6%, HCMV inh -30.5, FMDV inh 17.1% and Marburg entry inh -19.2%.
Screening O=C(Nc1cc(Cl)ccc1-n1cncn1)c1ccc([N+](=O)[O-])s1 returned HCV inhibitor 7.94µM*, Lassa entry inh inconclusive, FMDV inh -16.4% and Marburg entry inh -14.3%.
COc1ccc(/C=N/NC(=O)CCn2c3ccccc3c3ccccc32)cc1O was read as HCV inhibitor 6.31µM*, Lassa entry inh inconclusive, HCMV inh 17.0 and Marburg entry inh inconclusive.
`COCCNC(=O)/C(C#N)=C/c1cc(C)n(-c2ccc(C)cc2)c1C` gave HCV inhibitor 10µM*, Lassa entry inh inconclusive, HCMV inh 15.6, FMDV inh 13.0% and Marburg entry inh inconclusive.
O=C1CC(NS(=O)(=O)c2ccc([N+](=O)[O-])cc2)CN1c1ccc2c(c1)OCCO2 (stereo unspecified) was read as HCV inhibitor -0.5%[8.37 µM], Lassa entry inh inconclusive, HCMV inh -28.7, FMDV inh -19.1% and Marburg entry inh 7.5%.
`Cc1cc(C)nc(-n2ncc3c2CC(c2cccc(Cl)c2)CC3=O)n1` (stereo unspecified) gave HCV inhibitor -10.2%, Lassa entry inh inconclusive, HCMV inh -89.3*, FMDV inh -13.8% and Marburg entry inh 5.62µM*.
`CCCCC(=O)OCC(=O)C1(O)Cc2c(O)c3c(c(O)c2C(OC2CC(NC(=O)C(F)(F)F)C(O)C(C)O2)C1)C(=O)c1c(OC)cccc1C3=O` (stereo unspecified) gave HCV inhibitor 3.55µM*, Lassa entry inh inconclusive, HCMV inh -98.4*, FMDV inh -2.6% and Marburg entry inh inconclusive.
For COc1cc(C2SCC(=O)N2Cc2ccccc2)ccc1O (stereo unspecified) the results were HCV inhibitor 9.3%, HCMV inh 6.1 and FMDV inh -22.9%.
`CC(C)[C@@H](OCc1ccccc1)[C@H](C)CO/N=C1/[C@H]2CCn3c(=O)n(-c4ccccc4)c(=O)n3[C@H]2[C@H](O)[C@@H]2O[C@H]12` gave Marburg entry inh 24.7%[14.2 µM].
COc1cccc(C(=O)C2CCCN(Cc3cccc(-n4nc(C)cc4C)c3)C2)c1 (stereo unspecified) was read as HCV inhibitor 35.5µM*, HCMV inh 5.5 and FMDV inh inconclusive.
For COc1ccc(OC)c2sc(NC(=O)CCS(=O)(=O)c3ccccc3)nc12 the results were HCV inhibitor inconclusive, HCMV inh 19.9 and FMDV inh -9.5%.
`CN1c2ccccc2[C@@]2(O)C(=O)[C@@]1(C)[C@@H]1C=CCC[C@H]12` gave Marburg entry inh 28.8%[14.2 µM].
Screening O=S(=O)(Cc1ccccc1)Oc1ccccc1 returned HCV inhibitor 10.8%, Lassa entry inh 23.0%[46.1 µM], HCMV inh -62.5*, FMDV inh -1.7% and Marburg entry inh 26.8%[46.1 µM].
Cc1nc(NC(=O)c2c(-c3ccccc3)c(-c3ccccc3)nn(C)c2=O)sc1C was read as Lassa entry inh 11.9%[46.1 µM], HCMV inh 12.6, FMDV inh 39.4% and Marburg entry inh -16.9%[46.1 µM].
`COc1cc(S(=O)(=O)NCCc2c(C)[nH]c3ccccc23)c(C)cc1C` gave Lassa entry inh inconclusive, HCMV inh -103.3*, FMDV inh 34.1% and Marburg entry inh inconclusive.
